Consider 7 compounds from PubChem BioAssay (NCATS).

Unmarked numbers belong to inactive results. Inconclusive results are not listed. Active and inactive are the calls of the source. Unless noted, calls come from the whole dose curve; as a rule, active = well fitted curve in either direction with a large enough effect (not every such curve was filed as active); inconclusive = small, poorly fitted or top-dose-only effect, or another doubt; inactive = flat fitted curve, though single readings scatter.

For assay [1], the target named is Lysosomal acid glucosylceramidase (Homo sapiens) (UniProt P04062). The assay can be described thus: Glucocerebrosidase-p2 (AID 348; in the data active = potency below about 10 µM; note: potency is the fitted concentration of half-maximal effect). The conditions noted are these: purified GBA, blue fluorogenic substrate, 40 min. In a few lines: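 Compounds titrated from 0.6 nM upwards against 0.2 nM enzyme in pH 5.9 citric acid/KH2PO4, taurocholate, tween-20; blue fluorogenic substrate 80 uM, 40 min room temperature, stopped and read Ex 365/Em 440 for AC50.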

A short description of assay [2]: AP1 Signaling Pathway (AID 357).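 Note: ME-180 reporter cells stimulated with EGF at its EC50 level; % is set by controls: 0 for no effect and ±100 for the full control effect.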 The settings on record: ME-180 AP-1-bla reporter, EGF-induced, beta-lactamase ratio, 5 h; at 7.69 µM (top of the series) unless noted. In a few lines:
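In this screen, ME-180 cells in Opti-MEM with 0.5% dialyzed FBS received EC50 EGF and compound titrations for 5 h. AP-1 reporter beta-lactamase was detected via CCF4 ratio, giving AC50 for positive and negative modulators.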

In assay [3] the target is Cytochrome P450 1A2 (Homo sapiens) (UniProt P05177). The assay can be described thus: p450-cyp1a2 (AID 410; calls by dose curve; note: potency is the fitted concentration of half-maximal effect;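 for activity change, negative = inhibition: -100% = full effect of reference inhibitor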). The settings on record: recombinant CYP1A2, luciferin-ME demethylation, luminescence; series mostly up to 11.4 µM. In a few lines: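 Luminescent readout of luciferin formed from Luciferin-ME by human CYP1A2; data normalized against complete inhibition by 57 uM furafylline. Enzyme 20nM, substrate 100uM at Km, 100mM KPO4 buffer, 60 min reaction at room temperature.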

Assay [4] can be described thus: NFAT Signaling Pathway (AID 444).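 Note: carbachol stimulus at about its EC50 of 1 µM final; % is set by controls: 0 for no effect and ±100 for the full control effect.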 The settings on record: Jurkat NFAT-bla M1, carbachol, beta-lactamase ratio, 5 h; at 7.69 µM (top of the series) unless noted. In a few lines: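 Jurkat cells with NFAT-driven β-lactamase reporter and co-expressed M1 receptor, stimulated with carbachol (final 1 uM, ~EC50), compound titration, 5 h at 37 °C. CCF4 loaded 1 h at RT; 460/530 nm ratio gave %activity and AC50.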

Assay [5] is described as follows: Stat Signaling Pathway (AID 446).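 Note: ME-180 cervical cancer cells given 40 pM IL-6 alongside compound; SIE-controlled beta-lactamase reporter measured as 460/530 nm FRET emission ratio; % is set by controls: 0 for no effect and ±100 for the full control effect.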 The conditions noted are these: ME-180 SIE beta-lactamase reporter, IL-6 stimulated, 5 h; at 7.69 µM (top of the series) unless noted. In a few lines: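 ME-180 SIE-bla cells; overnight plating; cpd + IL-6 40 pM, 5 h, 37 C; LiveBLAzer 2.5 h RT; 460/530 nm emission ratio. Normalized to 300 pM IL-6 and 125 nM JAK inhibitor controls.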

Assay [6] deals with Glucocorticoid receptor (Homo sapiens) (UniProt P04150). Kind of assay: GR-GFP Redistribution (AID 450;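 active = compounds whose dose series gives a full or clear partial fitted curve of increased nuclear translocation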; note: potency is the fitted concentration of half-maximal effect). The conditions noted are these: U2OS GR-GFP nuclear translocation, laser cytometry, 2 h.
Assay [7] has the same target. Kind of assay: GR-EFC Redistribution (AID 451; calls by dose curve; note: potency is the fitted concentration of half-maximal effect). The settings on record: CHO-K1 GR-EFC translocation, beta-gal luminescence, 2 h. In a few lines: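 CHO-K1 cells expressing nuclear EA and GR-ED fragments of b-gal; compounds titrated up to 46 uM final, 2 h at 37 C. GR nuclear translocation read as complemented b-gal luminescence after 1 h RT detection.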
For assay [8], the target named is Mitogen-activated protein kinase 10 (Mus musculus) (UniProt Q61831). Kind of assay: JNK3 AlphaScreen Assay (AID 530).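 Note: kinase came from lysate of stimulated human HepG2 cells; signal reports phosphorylation of biotinylated GST-cJun 1-79 at Ser73 with 10 µM ATP; % is set by controls: 0 for no effect and ±100 for the full control effect.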 The settings on record: JNK3 lysate, c-Jun phosphorylation; series mostly up to 11.4 µM. In a few lines: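 Pre-activated (IL-1β/TNFα) JNK3 in HepG2 lysates phosphorylates biotin-GST-cJun(1-79), 10 uM ATP; anti-phospho-cJun(Ser73) AlphaScreen read at room temperature, pH 7.6 Tris buffer. Compounds pre-incubated 15 min as titrations.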
(In Alpha technology, singlet oxygen from a donor bead excites a nearby acceptor bead.)

The target in assay [9] is 3',5'-cyclic-AMP phosphodiesterase 4B (Homo sapiens) (UniProt Q07343). The assay can be described thus: qHTS Assay for Inhibitors of PDE-IV (AID 607; active = well fitted activation curve with a large enough effect in the main read-out, with a control signal flat, not every such curve was filed as active; note: % of control where 0% means no effect). The conditions noted are these: HEK293 ACTOne CNG channel cells, membrane potential fluorescence; series mostly up to 22.9 µM. In a few lines: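 ACTOne HEK293 cells carry a modified cAMP-gated CNG channel and express endogenous PDE4; plated 1000 cells/well, compounds up to 22.9 uM final. Membrane-potential dye fluorescence (ex 535/em 590) was read; parental cells received 10 uM forskolin + 100 uM RO 20-1724.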
(In general: qHTS replaces the single test concentration by a dilution series.)

Assay [10] concerns the target Cytochrome P450 3A4 (Homo sapiens) (UniProt P08684). Kind of assay: qHTS Assay for Inhibitors and Substrates of Cytochrome P450 3A4 (AID 884; active = well fitted curve in the direction sought with a large enough effect; an effect the other way counts as inactive or inconclusive; note: nearly all actives have a fitted effect of over 50% in size; note: potency is the fitted concentration of half-maximal effect). The settings on record: recombinant CYP3A4, Luciferin-PPXE luminescence; series mostly up to 57.1 µM. In a few lines:
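20 nM human CYP3A4 with 25 uM Luciferin-PPXE (at KM) in 200 mM KPO4, preincubated 10 min with compound; NADPH regeneration started a 60 min RT reaction. Luciferin detected by luminescence, normalized to 57 uM ketoconazole as full inhibition.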

The target is the same in assay [11]. The assay can be described thus: qHTS Assay for Activators of Cytochrome P450 3A4 (AID 885; active = well fitted curve in the direction sought with a large enough effect; an effect the other way counts as inactive or inconclusive; note: nearly all actives have a fitted effect of over 65% in size). The settings on record: recombinant CYP3A4, Luciferin-PPXE luminescence, 60 min; series mostly up to 11.4 µM. In a few lines: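 20nM CYP3A4 + 25uM Luciferin-PPXE (=KM), 200mM KPO4; cpd 10 min RT; NADPH regen, 60 min RT; stop w/ detection buffer, 20 min; luminescence. Normalized to 57 uM ketoconazole.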

For assay [12], the target named is Cytochrome P450 2D6 (Homo sapiens) (UniProt P10635). The assay can be described thus: qHTS Assay for Inhibitors and Substrates of Cytochrome P450 2D6 (AID 891; active = well fitted curve in the direction sought with a large enough effect; an effect the other way counts as inactive or inconclusive; note: potency is the fitted concentration of half-maximal effect; nearly all actives have a fitted effect of over 60% in size). The conditions noted are these: recombinant CYP2D6, luciferin-ME EGE luminescence; series mostly up to 11.4 µM. In a few lines: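 Human CYP2D6 (5 nM) with 30 uM Luciferin-ME EGE (at Km) in 100 mM KPO4, compound preincubated 10 min, then NADPH regeneration system for 60 min at room temperature. Luciferin read by luminescence; normalized to 1.43 uM quinidine.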

For assay [13], the target named is Cytochrome P450 2C19 (Homo sapiens) (UniProt P33261). The assay can be described thus: qHTS Assay for Inhibitors and Substrates of Cytochrome P450 2C19 (AID 899; active = well fitted curve in the direction sought with a large enough effect; an effect the other way counts as inactive or inconclusive; note: potency is the fitted concentration of half-maximal effect; nearly all actives have a fitted effect of over 60% in size). The conditions noted are these: recombinant CYP2C19, luciferin-H EGE luminescence; series mostly up to 11.4 µM. In a few lines:
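Luminescent read-out of luciferin formed from Luciferin-H EGE (10uM, equal to KM). Enzyme 5nM in 50mM KPO4; compound added, 10 min at 37C, then NADPH regenerating system for 60 min at 37C. Full inhibition defined by 57uM ketoconazole.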

Chain of Cytochrome P450 1A2 (Homo sapiens) (P05177 whole entry, looked up): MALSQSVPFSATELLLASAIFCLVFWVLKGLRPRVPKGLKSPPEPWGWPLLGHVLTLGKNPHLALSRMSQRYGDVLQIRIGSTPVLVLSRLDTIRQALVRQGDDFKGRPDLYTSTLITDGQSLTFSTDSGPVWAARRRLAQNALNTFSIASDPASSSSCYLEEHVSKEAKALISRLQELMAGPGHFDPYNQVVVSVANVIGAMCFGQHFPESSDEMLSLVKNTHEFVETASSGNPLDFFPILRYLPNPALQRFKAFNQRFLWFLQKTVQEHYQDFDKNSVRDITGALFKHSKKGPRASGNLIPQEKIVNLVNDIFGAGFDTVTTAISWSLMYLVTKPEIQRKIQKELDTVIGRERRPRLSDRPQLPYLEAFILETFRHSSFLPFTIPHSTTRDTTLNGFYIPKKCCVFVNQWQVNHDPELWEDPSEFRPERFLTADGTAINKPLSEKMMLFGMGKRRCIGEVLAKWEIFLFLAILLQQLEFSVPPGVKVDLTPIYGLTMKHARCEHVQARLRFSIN
Chain of Cytochrome P450 3A4 (Homo sapiens) (P08684 whole entry, looked up): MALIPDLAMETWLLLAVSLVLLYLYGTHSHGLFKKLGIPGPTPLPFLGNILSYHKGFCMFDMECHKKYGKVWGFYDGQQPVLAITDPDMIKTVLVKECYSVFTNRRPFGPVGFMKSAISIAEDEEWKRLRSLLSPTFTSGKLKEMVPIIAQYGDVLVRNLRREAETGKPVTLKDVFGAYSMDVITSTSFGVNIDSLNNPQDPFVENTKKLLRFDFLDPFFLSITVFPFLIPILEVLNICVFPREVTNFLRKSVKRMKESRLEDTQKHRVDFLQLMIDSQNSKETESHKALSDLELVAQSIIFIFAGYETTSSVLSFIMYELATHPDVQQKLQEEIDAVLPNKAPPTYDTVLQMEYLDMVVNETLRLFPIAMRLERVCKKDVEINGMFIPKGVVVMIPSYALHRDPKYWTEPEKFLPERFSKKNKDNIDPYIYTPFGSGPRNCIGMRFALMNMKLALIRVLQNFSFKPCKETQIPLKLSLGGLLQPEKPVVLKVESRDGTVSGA
Chain of Lysosomal acid glucosylceramidase (Homo sapiens) (P04062 whole entry, looked up): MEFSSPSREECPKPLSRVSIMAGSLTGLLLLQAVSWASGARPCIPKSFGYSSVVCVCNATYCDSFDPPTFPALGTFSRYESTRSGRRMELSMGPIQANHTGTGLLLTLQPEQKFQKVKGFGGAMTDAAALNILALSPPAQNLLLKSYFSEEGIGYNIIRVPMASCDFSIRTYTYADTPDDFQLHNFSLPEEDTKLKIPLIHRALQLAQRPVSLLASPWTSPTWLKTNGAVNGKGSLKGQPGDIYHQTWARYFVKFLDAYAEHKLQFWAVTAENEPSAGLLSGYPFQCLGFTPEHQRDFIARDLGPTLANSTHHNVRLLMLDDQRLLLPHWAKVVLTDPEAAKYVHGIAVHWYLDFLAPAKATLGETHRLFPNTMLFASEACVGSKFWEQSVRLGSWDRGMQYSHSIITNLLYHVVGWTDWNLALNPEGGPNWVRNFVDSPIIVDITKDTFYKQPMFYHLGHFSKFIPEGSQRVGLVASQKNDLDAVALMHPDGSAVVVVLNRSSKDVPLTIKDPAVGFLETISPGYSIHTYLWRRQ
Chain of 3',5'-cyclic-AMP phosphodiesterase 4B (Homo sapiens) (Q07343 whole entry, looked up): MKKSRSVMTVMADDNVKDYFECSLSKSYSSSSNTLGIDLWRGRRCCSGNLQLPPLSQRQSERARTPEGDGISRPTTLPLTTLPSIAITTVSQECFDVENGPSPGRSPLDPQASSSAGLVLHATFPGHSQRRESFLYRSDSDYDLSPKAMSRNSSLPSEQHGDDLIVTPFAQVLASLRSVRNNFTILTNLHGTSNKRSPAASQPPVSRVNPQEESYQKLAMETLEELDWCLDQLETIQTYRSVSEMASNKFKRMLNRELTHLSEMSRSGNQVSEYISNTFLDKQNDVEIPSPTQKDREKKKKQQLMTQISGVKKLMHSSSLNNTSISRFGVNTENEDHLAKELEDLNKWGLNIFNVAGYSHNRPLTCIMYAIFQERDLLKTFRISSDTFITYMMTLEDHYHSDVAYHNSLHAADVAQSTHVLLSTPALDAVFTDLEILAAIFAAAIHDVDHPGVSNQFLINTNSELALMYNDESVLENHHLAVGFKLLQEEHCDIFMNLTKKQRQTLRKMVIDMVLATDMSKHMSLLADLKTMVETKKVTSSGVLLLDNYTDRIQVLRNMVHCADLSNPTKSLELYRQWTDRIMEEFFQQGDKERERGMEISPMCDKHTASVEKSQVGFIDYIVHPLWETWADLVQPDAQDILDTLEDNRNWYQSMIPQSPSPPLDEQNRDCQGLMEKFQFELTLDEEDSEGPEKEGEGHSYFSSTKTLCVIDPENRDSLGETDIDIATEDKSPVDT
Chain of Glucocorticoid receptor (Homo sapiens) (P04150 whole entry, looked up, the tested form may be a part): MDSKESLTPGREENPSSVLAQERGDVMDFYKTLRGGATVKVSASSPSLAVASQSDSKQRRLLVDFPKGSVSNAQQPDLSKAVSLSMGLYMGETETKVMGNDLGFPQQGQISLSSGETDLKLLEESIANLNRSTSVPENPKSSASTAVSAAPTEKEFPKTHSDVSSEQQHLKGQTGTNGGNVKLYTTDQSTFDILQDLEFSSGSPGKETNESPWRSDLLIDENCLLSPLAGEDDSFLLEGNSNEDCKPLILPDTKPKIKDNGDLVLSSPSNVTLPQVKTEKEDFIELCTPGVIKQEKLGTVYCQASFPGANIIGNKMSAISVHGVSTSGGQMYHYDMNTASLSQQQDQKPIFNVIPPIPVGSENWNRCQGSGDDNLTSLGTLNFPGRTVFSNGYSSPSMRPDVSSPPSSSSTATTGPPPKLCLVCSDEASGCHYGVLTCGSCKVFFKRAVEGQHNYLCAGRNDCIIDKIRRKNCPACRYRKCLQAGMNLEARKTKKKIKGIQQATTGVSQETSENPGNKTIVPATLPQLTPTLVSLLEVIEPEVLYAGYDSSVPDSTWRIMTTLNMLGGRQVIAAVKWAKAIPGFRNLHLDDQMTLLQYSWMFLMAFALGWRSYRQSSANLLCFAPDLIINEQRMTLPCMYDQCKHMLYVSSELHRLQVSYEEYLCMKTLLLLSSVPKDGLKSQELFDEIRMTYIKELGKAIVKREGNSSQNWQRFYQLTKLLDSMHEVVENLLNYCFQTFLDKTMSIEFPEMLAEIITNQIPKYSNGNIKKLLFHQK
Chain of Cytochrome P450 2C19 (Homo sapiens) (P33261 whole entry, looked up): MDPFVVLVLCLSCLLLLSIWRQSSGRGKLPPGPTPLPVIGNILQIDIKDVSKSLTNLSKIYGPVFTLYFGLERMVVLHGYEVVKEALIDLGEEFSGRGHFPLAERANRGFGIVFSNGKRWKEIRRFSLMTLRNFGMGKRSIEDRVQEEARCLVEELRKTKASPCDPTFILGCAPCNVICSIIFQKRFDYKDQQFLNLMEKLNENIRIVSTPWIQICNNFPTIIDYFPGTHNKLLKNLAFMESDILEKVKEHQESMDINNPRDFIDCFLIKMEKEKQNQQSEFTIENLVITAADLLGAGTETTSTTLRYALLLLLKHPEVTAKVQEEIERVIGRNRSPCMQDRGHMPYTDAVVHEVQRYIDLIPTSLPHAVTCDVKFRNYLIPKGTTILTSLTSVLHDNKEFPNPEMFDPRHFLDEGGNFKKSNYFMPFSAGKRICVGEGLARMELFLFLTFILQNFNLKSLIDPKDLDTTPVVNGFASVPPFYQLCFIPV
Chain of Cytochrome P450 2D6 (Homo sapiens) (P10635 whole entry, looked up): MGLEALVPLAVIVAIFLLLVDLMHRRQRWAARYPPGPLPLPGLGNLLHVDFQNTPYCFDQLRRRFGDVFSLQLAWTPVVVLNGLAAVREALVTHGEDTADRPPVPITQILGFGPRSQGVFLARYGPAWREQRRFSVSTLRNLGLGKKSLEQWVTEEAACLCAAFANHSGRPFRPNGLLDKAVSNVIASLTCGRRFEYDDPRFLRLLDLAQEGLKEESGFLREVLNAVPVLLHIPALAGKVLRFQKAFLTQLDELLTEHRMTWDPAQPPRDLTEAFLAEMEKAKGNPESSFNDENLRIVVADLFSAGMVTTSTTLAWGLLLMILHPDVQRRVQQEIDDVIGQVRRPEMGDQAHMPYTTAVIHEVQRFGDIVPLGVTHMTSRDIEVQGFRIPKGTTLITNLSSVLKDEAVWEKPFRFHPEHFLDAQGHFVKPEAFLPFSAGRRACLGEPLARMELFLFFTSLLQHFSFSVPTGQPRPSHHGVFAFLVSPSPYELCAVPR

Take `CN[C@@H](c1ccncc1)[C@@H](NC)c1ccncc1`: the Potency in [1] is greater than 11.4 µM; in [6], greater than 46 µM; in assay [7], greater than 9.22 µM; in [10] it was 5.01 µM (active). Besides, the results for the activity change, negative = inhibition in assay [2] and in assay [4] were 11.4% and -1.07%, respectively. The Potency result in assay [3], in assay [8], in assay [9] and in [11] was “inactive” throughout. Further, in assay [5], the activity, negative = inhibition is -0.841%.
Regarding `COc1cc2c3cc1Oc1c(OC)c(OC)cc4c1[C@@H](Cc1ccc(O)c(c1)Oc1ccc(cc1)C[C@@H]3N(C)CC2)CN(C)C4`, the Potency was greater than 11.4 µM in assay [1], greater than 46 µM in assay [6] and greater than 9.22 µM in [7]. Also, the activity change, negative = inhibition was -11.4% in [2] and -11.8% in assay [4]. The Potency entry in [3], in [8], in assay [9] and in assay [11] was “inactive” throughout. In assay [5], the activity, negative = inhibition is -1.76%.
For `c1cncc(-c2cc(-c3cc(-c4cccnc4)n[nH]3)[nH]n2)c1`, the Potency was greater than 11.4 µM in assay [1], 0.501 µM (active) in [3], greater than 46 µM in [6] and greater than 9.22 µM in assay [7]. In addition, the activity change, negative = inhibition in assay [2] is 4.4%; in assay [4], 14%. Also, the activity, negative = inhibition in assay [5] is -1.32%. Further, the Potency entry in assay [8], in assay [9] and in [11] was “inactive” throughout.
As for `NNC(=O)CCc1ccc2ccc3ccccc3c2c1`, the Potency in assay [1] is greater than 11.4 µM; in [3] it was 0.0316 µM (active); in assay [6], greater than 46 µM; in assay [7], greater than 9.22 µM; in assay [10], 0.398 µM (active); in assay [12], 1.58 µM (active). In addition, the Potency in assay [13] is 0.251 µM (active). Further, the values for the activity change, negative = inhibition in assay [2] and in assay [4] were -3.44% and 13.8%, respectively. Also, the activity, negative = inhibition in [5] is -11%. Moreover, the Potency entry in assay [8], in assay [9] and in [11] was “inactive” each time.
As to `C[C@](O)(c1ccccc1)c1nccc2ccccc12`, the results for the Potency in assay [1], in [6] and in assay [7] were greater than 11.4 µM, greater than 46 µM and greater than 9.22 µM, respectively. The activity change, negative = inhibition in [2] is -0.483%; in assay [4] it was 3.41%; in [10] it was 49.6% [at 11.4 µM]. Further, the Potency entry in assay [3], in [8] and in assay [9] was “inactive” in each case. Further, the activity, negative = inhibition in [5] was -8.29%.
Consider `ON(CCc1ccccn1)Cc1ccccc1`, for which the Potency in assay [1] was greater than 11.4 µM; in [3] it was 2.51 µM (active); in [6], greater than 46 µM; in assay [7], greater than 9.22 µM. Further, the activity change, negative = inhibition in assay [2] is -1.79%; in assay [4] it was 10.2%. The activity, negative = inhibition in [5] is -0.0119%. The Potency result in assay [8], in [9] and in assay [11] was “inactive” in each case.
Take `Cn1c(=S)c2[nH]c(SCc3cccnc3)nc2n(C)c1=O`: the Potency is greater than 11.4 µM in assay [1]; 3.98 µM (active) in [3]; greater than 46 µM in [6]; greater than 9.22 µM in assay [7]; 3.16 µM (active) in assay [10]. In addition, the figures for the activity change, negative = inhibition in assay [2] and in assay [4] were -21.1% and 0.274%, respectively. The activity, negative = inhibition in [5] was 1.06%. The Potency entry in assay [8], in [9] and in assay [11] was “inactive” throughout.
